According to ChEMBL document CHEMBL3988442, “University of Dundee, Small-Polar-MMV Screening Library” (2021):
About 13,000 (27%) of roughly 48,000 compounds showed an effect of 50% or more. The list shows a part of the results.

Test system: Wolbachia pipientis
Assay: Anti-Wolbachia Cell-Based Screen
Assay type: functional
Set-up: scale not given: in the data most compounds retested in dose-response had high values
Settings: 5 µM

| SMILES | Percent Effect [%] |
| --- | --- |
| CC1CN(CCc2ccccn2)CCN1c1ccc2nncn2n1 (centres undefined) | 129.7 |
| COCCOC1CCN(C(=O)NCc2cc(C)oc2C)CC1 | 6.618 |
| O=S(=O)(NCCNc1ccc(-n2cccn2)nn1)c1ccccc1 | -3.314 |
| Cc1ccc2c(n1)N(CC1CC1)CCN(C(=O)NC1CC1)C2.O=C(O)C(F)(F)F | -6.473 |
| Cc1ccccc1C(=O)NCC(O)c1ccc(F)c(F)c1 (centres undefined) | -57.78 |
| COc1cc(N2CC3(CCN(S(=O)(=O)C4CC4)C3)C2)ncn1 | -10.78 |
| N#Cc1cnn(-c2ccc(C(=O)N(C3CCCCC3)C3CC3)cc2)c1N | 50.38 |
| CS(=O)(=O)NC1CCCN(C(=O)c2cccnc2)C1 (centres undefined) | 108.4 |
| COCC1c2c(cnn2CC2CC2)CCN1Cc1nccs1.O=C(O)C(F)(F)F.O=C(O)C(F)(F)F (centres undefined) | -17.24 |
| Cc1ccc(C(=O)N(C)C)cc1NC(=O)COCC1CC1 | -15.5 |
| Cn1cnn(CC(=O)NCc2ccccc2F)c1=O | -8.996 |
| CN1CCCC(C(=O)N2CCC(Oc3ncccn3)CC2)C1 (centres undefined) | 16.76 |
| Cc1ccccc1CCNC(=O)C1CC(=O)N(CC(F)(F)F)C1 (centres undefined) | 1.737 |
| CCCOc1ccc(CNC2CCCc3c2cnn3CC)cc1OC (centres undefined) | 1.181 |
| NC(=O)COc1ccc(CN2CCNC(C(=O)NC3CC3)C2)cc1Cl (centres undefined) | -45.28 |
| N#CCCCS(=O)(=O)NC1(c2cccc(Br)c2)CC1 | 115.6 |
| Cc1nccc(CNc2cc(N3CCCC3CO)ncn2)n1 (centres undefined) | 87.89 |
| CCNC(=O)c1cnc(Cc2ccc(F)cc2)s1 | -2.208 |
| CN(C)c1nc(CNC(=O)Nc2cccc([S+](C)[O-])c2)cs1 (centres undefined) | 95.39 |
| O=C(NCC1CCC2(CC1)OCCO2)c1ccncc1F | -3.003 |
| O=C(c1ccc2c(c1)COC2)N1CCC(Nc2cccnn2)CC1 | 2.056 |
| CCc1nccn1C1CCCN(C(=O)c2cc3nc(C)ccc3o2)C1 (centres undefined) | -10.67 |

| SMILES | Percent Effect [%] |
| --- | --- |
| Cc1c(C(=O)N2CCCC(O)(CN(C)C)CC2)c2cc(O)ccc2n1C (centres undefined) | -7.516 |
| Cc1ccc(S(=O)(=O)N2CC(C)Oc3ncccc32)c(F)c1 (centres undefined) | -7.297 |
| CCc1noc(CNc2cc3c(cc2Cl)OCCCO3)n1 | -0.8134 |
| COCCc1noc(CN2CCN(c3ccc(OC)cc3)C(=O)C2C)n1 (centres undefined) | 97.33 |
| COCCN(Cc1cccs1)C(=O)C1CCCN(C(N)=O)C1 (centres undefined) | 11.05 |
| CN(C)c1cncc(C2CCN(CCO)CC2)n1 | -9.091 |
| O=C(c1cscn1)N1CCCC12CCCN(S(=O)(=O)c1ccccc1)C2 (centres undefined) | -2.919 |
| COc1ccc(C(CO)NC(=O)Nc2cccc(C(C)=O)c2)cc1 (centres undefined) | -19.79 |
| CCOC(=O)N1CCC(OC)c2ccccc2N(CC(=O)NC)C(=O)C1 (centres undefined) | 117.4 |
| COC1(CNS(=O)(=O)c2ccccc2Cl)CCSC1 (centres undefined) | -2.993 |
| c1cc(CNCc2cccc3c2OCCO3)cc(Cn2cncn2)c1 | 82.82 |
| O=C(NC[C@H]1OC[C@@H](NC2CCC(F)(F)CC2)[C@@H]1O)c1cccs1 | -23.1 |
| CN(c1ccc(OCc2cnc(Cl)s2)cc1)S(C)(=O)=O | 2.089 |
| O=C(c1ccc(-n2ccnc2)nn1)N1CCCCC1Cn1cccn1 (centres undefined) | -18.3 |
| CN(CCC(F)(F)F)c1nc2ccccc2c(=O)[nH]1 | -5.931 |
| Cc1nc(C)c(COc2ccc(S(=O)(=O)N(C)C)cc2)s1 | 94.55 |
| Cc1noc(C2CCC3(CCN(C(=O)c4cnccn4)CC3)O2)n1 (centres undefined) | 108.3 |
| CN(C)C(=O)COC1COC2(CCN(CC3CC3)CC2)C1.O=C(O)C(F)(F)F (centres undefined) | -29.66 |
| CCO[C@@H]1CCN(C(=O)c2ccc[nH]2)[C@@H]1Cc1cccnc1.O=C(O)C(F)(F)F | 0.6367 |
| CCOCCC(=O)NCCNc1nccc(C(F)(F)F)n1 | -1.225 |
| O=C(c1ccco1)N1CCCC(c2cc(C(F)F)n3ncnc3n2)C1 (centres undefined) | -11.1 |
| CC1CCN(S(=O)(=O)NC(C)Cc2ccco2)CC1 (centres undefined) | 1.293 |

| SMILES | Percent Effect [%] |
| --- | --- |
| COCCNC(=O)[C@H]1CN(Cc2nccs2)C[C@H]2OCC[C@@H]12.O=C(O)C(F)(F)F.O=C(O)C(F)(F)F | -11.72 |
| CC(NC(=O)NCCCOC1CCCCC1)c1nncn1C (centres undefined) | 12.39 |
| CCN1CCCC(CN(C)c2nccc(-c3ccc(C)nc3C)n2)C1 (centres undefined) | 89.59 |
| Cc1ccc(C(=O)N2CCC3(CC2)CC(c2ccccc2)C(=O)N3)cn1.O=C(O)C(F)(F)F (centres undefined) | -11.02 |
| CC(C)c1noc(C2CCCN2C(=O)CN2CCc3ccccc32)n1 (centres undefined) | -3.468 |
| CCn1cc(CNCC(c2ccc(C)s2)N2CCOCC2)cn1 (centres undefined) | 13.07 |
| Cc1nn2c(N3CCCC(C#N)C3)cc(-c3ccccc3)nc2c1C (centres undefined) | -8.58 |
| CN(Cc1n[nH]c(=O)n1Cc1cccs1)S(C)(=O)=O | 2.826 |
| COCC1COCCC12CCN(Cc1cccs1)CC2.O=C(O)C(F)(F)F (centres undefined) | 99.73 |
| CN(Cc1ccncc1)C(=O)Nc1cnn(CC(N)=O)c1 | -7.922 |
| CC(C)c1nnc(CNC2CCCN(Cc3noc(C4CC4)n3)C2)o1 (centres undefined) | 144.7 |
| COC(=O)c1cc(NCc2cscn2)ccc1C | 4.935 |
| CC(C)CC(C)N(C)Cc1nnc(-c2ccco2)o1 (centres undefined) | 9.065 |
| COc1cc2c(cc1OC)CN(C(=O)NCC1CCCO1)CC2 (centres undefined) | 106.4 |
| CCS(=O)(=O)CC(=O)N1CCCC(c2noc(C(C)C)n2)C1 (centres undefined) | -6.108 |
| CC(=O)Cn1nc(-c2ccccc2F)ccc1=O | 119.2 |
| Cc1cnn(CC2CN(Cc3nc4ccccc4o3)CCO2)c1 (centres undefined) | 139.9 |
| CCn1ccnc1CN(C)Cc1nc(Cc2ccccc2Cl)no1 | -11.87 |
| Nc1nc(C2CCN(C(=O)c3cncs3)CC2)cs1 | -2.594 |
| O=C(O)C(F)(F)F.O=S(=O)(C1CC1)N1CC[C@H]2OCC[C@@]2(COc2ncccc2F)C1 | -5.546 |
